Source: PubChem BioAssay
Compounds with a hit are over-represented: about 3.4% of the library has one in this group of screens.
Mito fusion act – mitochondrial division inhibition or fusion activation; Potency, µM (highest dose often 46.1 µM), inactives show top-dose growth rescue (activation), usual class: activators; 320,000 tested, 0.23% active; S. cerevisiae fusion-defective mutant growth rescue, CellTiterGlo 48 h; AID 485298; note: % of control where 0% means no effect; nearly all actives have a fitted effect of over 45% in size
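Temperature-sensitive fusion-defective S. cerevisiae (e.g. fzo1-1, mgm1-5) were grown with compound in YPEG medium (3% ethanol, 3% glycerol) for 48 hours at 37C. Growth rescue was measured as viability by CellTiterGlo luminescence after 10 minutes at ambient.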
GCN5L2 inh – inhibitors of human GCN5L2 histone acetyltransferase; GCN5L2 HAT assay, ThioGlo1 CoA-SH fluorescence; 390,000 tested, 0.21% active; Q92830; Potency, µM (top dose mostly 58.9 µM), inactives show at the top dose activity change, negative = inhibition, actives largely listed as inhibitors; AID 504327; note: % is set by controls: 0 for no effect and ±100 for the full control effect
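Compounds, pin-transferred from DMSO stocks, meet 20nM GCN5L2 for 15 min before the reaction begins with H3(1-25) peptide (75uM) and acetyl-CoA (70uM). Thiol-reactive ThioGlo1 reports CoA release over 20 min at room temperature.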
PLK1 PBD inh – blocks phosphopeptide binding to human PLK1 polo-box domain | Plk1 PBD binding of FITC phosphopeptide, fluorescence polarization | P53350 | AID 720504 | 360,000 tested, 2.8% active | Potency, µM, for inactives: max response, negative = inhibition, hits mostly inhibitors; note: series mostly up to about 57 µM; % is set by controls: 0 for no effect and ±100 for the full control effect; nearly all actives have a fitted effect of over 65% in size
GLS inh – glutaminase GLS (human) inhibition. 410,000 tested, 0.21% active. GLS enzymatic activity, qHTS titration. O94925. Potency, µM (titrated, usually from 45.5 µM), for inactives: at the highest dose activity change, negative = inhibition, most hits filed as inhibitors; note: % is set by controls: 0 for no effect and ±100 for the full control effect
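Assay buffer: 45 mM KH2PO4 pH 8.2, 0.02% Tween-20. hKGA acts on L-glutamine (1 mM solution added); product glutamate is reported by an oxidase/peroxidase Amplex Red coupling, with fluorescence taken at baseline and 30 min.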
PKM2 activator – increases activity of human pyruvate kinase M2 | Potency, µM (series often up to 57.5 µM), without a hit: top-dose activation, usual class: activators | purified PKM2, Kinase-Glo ATP luminescence, activation; response scale: 0% is enzyme alone, no compound | P14618 | 260,000 tested, 0.34% active; note: % is set by controls: 0 for no effect and ±100 for the full control effect; nearly all actives have a fitted effect of over 55% in size
Target sequence (P14618 whole entry, looked up): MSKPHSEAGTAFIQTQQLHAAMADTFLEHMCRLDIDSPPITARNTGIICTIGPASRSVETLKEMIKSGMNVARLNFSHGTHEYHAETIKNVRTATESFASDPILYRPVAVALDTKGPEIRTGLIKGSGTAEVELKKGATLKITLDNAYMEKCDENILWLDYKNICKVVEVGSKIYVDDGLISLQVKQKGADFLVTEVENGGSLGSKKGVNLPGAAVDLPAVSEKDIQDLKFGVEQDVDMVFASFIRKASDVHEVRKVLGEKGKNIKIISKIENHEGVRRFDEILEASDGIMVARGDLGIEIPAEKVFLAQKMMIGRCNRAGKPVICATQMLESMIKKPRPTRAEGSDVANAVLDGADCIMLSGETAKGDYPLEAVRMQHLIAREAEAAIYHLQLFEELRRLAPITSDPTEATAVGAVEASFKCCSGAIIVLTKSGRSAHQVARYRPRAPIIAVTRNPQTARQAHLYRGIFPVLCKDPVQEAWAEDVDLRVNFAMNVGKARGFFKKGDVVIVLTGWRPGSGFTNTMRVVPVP
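Purified hPK-M2 (>95%) run at intermediate activity with 0.1 mM ADP and 0.5 mM PEP in 50 mM imidazole pH 7.2, KCl, MgCl2; 1 h room temperature. ATP formed read by Kinase-Glo luminescence; normalized to uninhibited and no-enzyme controls.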
VDR inhibitor – inhibitors of human vitamin D receptor | P11473 | VDR-SRC2-3 peptide fluorescence polarization, 2 h | 400,000 tested, 0.93% active | Potency, µM, without a hit: max response, negative = inhibition, usual class: inhibitors; note: % is set by controls: 0 for no effect and ±100 for the full control effect
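VDR–SRC2-3 interaction, FP format. Cmpds 23 nl via pintool, brief spin, 2 h ambient incubation.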
Starred values were filed as active, the others as inactive; ? = inconclusive; · = no result shown; ! = not active in a repeat. Calls come from the whole dose curve; as a rule, active = well fitted curve in the direction sought with a large enough effect; inconclusive = small, poorly fitted or top-dose-only effect, or another doubt; inactive = no such curve, though single readings can be large; an effect the other way counts as inactive or inconclusive. Potency is the fitted concentration of half-maximal effect.

SMILES | Mito fusion act | GCN5L2 inh | PLK1 PBD inh | GLS inh | PKM2 activator | VDR inhibitor
COc1ccc(C2=CC3=C(Br)C(=O)C(C)(OC(=O)c4ccco4)C(=O)C3=CO2)cc1 (stereo not drawn) | -0.9% | 19.9% | 9.47µM* | -13.7% | 1.0% | 79.4µM*
Cc1ccc(S(=O)(=O)CCNC(=O)Cc2ccccc2)cc1 | 28.2% | -12.3% | 9.47µM* | -13.3% | 9.5% | 56.2µM*
COc1ccc(-c2ccc(N(C)C)cc2)cc1C1C2C=CCCC2(C)C(=O)N1Cc1ccccc1 (stereo not drawn) | · | · | · | · | · | 5.2%
CC(C)c1ccc(S(=O)(=O)/N=C2/C=CC(=O)c3ccccc32)cc1 | -5.0% | -7.1% | · | · | 21.3% | ·
COC(=O)c1ccc(/C=N/NC(=S)NC(C)C)cc1 | -11.2% | -26.2% | 13.4µM* | -2.0% | -10.8% | 25.1µM*
Nc1nc2n(n1)C(c1ccc(F)cc1)CC(c1ccc(F)cc1)N2 (stereo not drawn) | 4.5% | -4.8% | -0.8% | 18.3% | -4.6% | 4.4%
CC(C)(C)NC(=O)CSc1nnc(-c2ccncc2)n1Cc1ccccc1 | 0.7% | -24.4% | -4.2% | 2.4% | 2.4% | -3.2%
CCCCN(C(=O)NC(=O)C1=C(N2CCOCC2)/C(=C/c2ccccc2)CC1)S(C)(=O)=O | 0.3% | -12.9% | 33.6µM*! | 20.1% | 4.5% | -8.7%
C=CCOC(=O)c1[nH]c2c(c1C)C(=O)CC(c1ccco1)C2 (stereo not drawn) | -2.9% | -7.7% | ? | 21.1% | ? | 79.4µM*
CCOC(=O)CSc1nc(-c2ccccc2)nc2c1oc1ccccc12 | 0.7% | -0.3% | -8.7% | 1.0% | 1.4% | -0.6%
CCc1ccc(C(C(=O)NC(C)(C)CC)N(Cc2ccco2)C(=O)Cn2nnc3ccccc32)cc1 (stereo not drawn) | 3.4% | 0.7% | -0.5% | 1.6% | -16.8% | -12.6%
CN(CC(=O)Nc1ccccc1C(F)(F)F)Cc1c(O)ccc2ccccc12 | -2.7% | -4.4% | 11.9µM* | ? | · | ?
Cc1cccn2c(=O)c3cc(C(=O)NC4CCCCC4)c(=N)n(Cc4ccccc4)c3nc12 | -7.6% | 15.8µM* | 2.0% | -11.9% | 23.4% | -9.5%
C=Cc1ccc(Cn2c(C)c(CNCc3cccc(Br)c3)c(C(=O)O)c2C)cc1 | · | -1.2% | · | 6.4% | · | 9.3%
Cc1ccc2c(c1)C(=O)C(=O)N2CCOc1ccccc1 | -1.8% | -5.6% | -13.5% | -14.2% | 9.0% | 79.4µM*
COc1ccc(S(=O)(=O)Nc2ccccc2)cc1 | · | · | -3.5% | -7.8% | · | 5.1%
CCOC(=O)N1CCN(C(=O)c2ccc(CS(=O)(=O)c3ccc(OC)cc3)o2)CC1 | -5.5% | -20.7% | 26.7µM* | 2.2% | -7.8% | ?
Clc1ccc(Nc2nc(NCc3ccco3)nc3nccnc23)cc1 | · | · | · | · | · | 7.0%
O=C(/C=C/C(=O)Oc1ccccc1C(=O)O)Oc1ccccc1C(=O)O | · | -14.6% | · | · | · | -14.6%
COc1ccccc1CCc1nnc(CCC(=O)NC(C)Cc2cccc(C)n2)o1 (stereo not drawn) | 13.5% | 3.1% | 23.8µM* | -1.2% | -1.7% | -26.4%
O=C(c1cccs1)N1C[C@H](n2cc(C3CC3)nn2)[C@@H](O)C[C@@H]1c1ccc(Cl)cc1 | · | · | -8.3% | 10.6% | · | ·
COc1cccc(-c2nnc(SCC(=O)NCc3ccc4c(c3)OCO4)n2Cc2ccco2)c1 | 2.0% | 39.8µM* | -12.5% | 8.8% | 11.0% | 15.5%
Cc1ccc(Cl)cc1-n1ncc2c(Nc3ccc4c(c3)OCCO4)ncnc21 | · | 5.4% | · | -1.4% | · | 11.1%
CCCCCCn1c(=O)[nH]c2nc3cc(N)c(C)cc3nc2c1=O | ? | -14.1% | 2.99µM* | -1.0% | ? | ?
Cn1c(N2CCC(C(N)=O)CC2)nc2c1c(=O)n(Cc1ccc(Cl)cc1)c(=O)n2C | 0.8% | -6.4% | -9.1% | ? | 1.1% | -28.5%
SMILES | Mito fusion act | GCN5L2 inh | PLK1 PBD inh | GLS inh | PKM2 activator | VDR inhibitor
CC(C)(C)C(=O)N1CCC2CC1c1cc(-c3ccc4c(c3)OCO4)ccc12 (stereo not drawn) | · | · | -5.4% | -0.9% | · | ·
O=[N+]([O-])c1ccccc1/C=N/n1c(C(F)(F)F)n[nH]c1=S | 8.9% | -25.5% | 26.7µM* | -19.0% | 3.1% | 10.5%
COc1ccccc1Cn1c(=S)[nH]c2ccccc2c1=O | -18.4% | -9.6% | -15.3% | 20µM* | · | -7.6%
Cc1csc(Nc2ccc(C(=O)O)cc2)n1 | -0.4% | -2.6% | 3.9% | 0.2% | -9.4% | 2.6%
CC(C)CC1NC(=O)N(CC(=O)Nc2cc(F)ccc2F)C1=O (stereo not drawn) | 0.1% | 0.9% | 3.4% | -1.5% | · | 11.3%
O=[N+]([O-])c1cc(Cl)cc(/C=N/NC(=S)Nc2ccc(S(=O)(=O)N3CCOCC3)cc2)c1O | 7.1% | ? | 16.8µM* | 40.9% | -12.2% | -13.1%
CC(=O)N1C(=O)/C(=C2\SC(=S)N(c3c(C)n(C)n(-c4ccccc4)c3=O)C2=O)c2ccccc21 | -2.3% | 22.9% | -26.5% | 1.1% | 3.6% | ?
COc1ccc(CN2CCN(C(=O)c3ccccc3C(=O)c3ccccc3)CC2)cc1F | · | · | 10.3% | 9.4% | · | ·
N#Cc1c(NC(=O)c2ccc(Br)o2)n(-c2ccccc2)c2nc3ccccc3nc12 | 21.3% | -2.0% | ? | 5.5% | 2.5% | 8.91µM*
CCN(C(=O)C(C)Sc1nnc(-c2ccncc2)n1C)C1CCCCC1 (stereo not drawn) | · | -1.7% | 1.3% | -4.3% | · | -19.0%
Cc1cc(C)c2c(=O)n(CC(=O)Nc3cccc(Cl)c3C)sc2n1 | -22.6% | ? | 2.67µM* | ? | 3.16µM* | 17.8µM*
C/C(=N\NC(=O)c1cc(-c2ccncc2)nc2ccccc12)c1ccc(N2CCOCC2)cc1 | 2.5% | -14.9% | 29.9µM* | 27.0% | 0.6% | -16.0%
CC(CNCC1CCCO1)COc1ccccc1 (stereo not drawn) | -3.3% | -6.4% | 29.9µM* | 13.6% | 8.1% | -1.8%
Cc1cc(C)cc(NC(=O)N2CCC(CN3CCc4ccccc4C3)CC2)c1 | · | 1.1% | · | 1.5% | · | 15.4%
C=CCC(NCc1ccccc1)c1ccc(Cl)cc1 (stereo not drawn) | 2.1% | -5.1% | -1.8% | 7.8% | -2.5% | 5.6%
COc1cc(CNc2ccc(O)cc2)cc(Br)c1OCc1ccccc1F | 12.6% | ? | -1.6% | 26.3% | -9.7% | 35.5µM*
Cc1cc(-c2ccc(Cl)cc2Cl)c(C#N)c(=O)[nH]1 | -3.1% | 0.0% | 16.8µM* | 1.5% | -13.3% | ?
